Drawing on PubChem BioAssay, this text covers composite z-score and z-score for 14 molecules.

Active and inactive are the calls of the source.

Test [1] is described as follows: anti-His antibody binders, primary screen, artefact control for SMM control protein annotation, biochemical, small-molecule microarray, 635 nm fluorescence (AID 1128).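 Further: score merges feature fluorescence with signal-to-noise for each printed compound spot.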 The conditions noted are these: anti-His Alexa647 antibody binding, higher = more signal.
In test [2] the test system is Human papillomavirus type 1a E7 protein (residues 1-88). Description: HPV1a E7 small-molecule binders, primary screen, biochemical, small-molecule microarray, residues 1-88, 635 nm (AID 1129). The conditions noted are these: small-molecule microarray binding, fluorescence 635 nm; higher = more signal.
In test [3] the target is Focal adhesion kinase 1 (Homo sapiens) (UniProt Q05397). Description: small-molecule microarray binders of FAK, primary screen, biochemical, 635/667 nm fluorescence, BSA, DTT (AID 1130).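 Further: composite of spot emission at 667 nm and signal to noise over triplicate slides.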 To be noted: PTK2 binding, 635 nm fluorescence, higher = more signal.
Chain of Focal adhesion kinase 1 (Homo sapiens) (Q05397 whole entry, looked up): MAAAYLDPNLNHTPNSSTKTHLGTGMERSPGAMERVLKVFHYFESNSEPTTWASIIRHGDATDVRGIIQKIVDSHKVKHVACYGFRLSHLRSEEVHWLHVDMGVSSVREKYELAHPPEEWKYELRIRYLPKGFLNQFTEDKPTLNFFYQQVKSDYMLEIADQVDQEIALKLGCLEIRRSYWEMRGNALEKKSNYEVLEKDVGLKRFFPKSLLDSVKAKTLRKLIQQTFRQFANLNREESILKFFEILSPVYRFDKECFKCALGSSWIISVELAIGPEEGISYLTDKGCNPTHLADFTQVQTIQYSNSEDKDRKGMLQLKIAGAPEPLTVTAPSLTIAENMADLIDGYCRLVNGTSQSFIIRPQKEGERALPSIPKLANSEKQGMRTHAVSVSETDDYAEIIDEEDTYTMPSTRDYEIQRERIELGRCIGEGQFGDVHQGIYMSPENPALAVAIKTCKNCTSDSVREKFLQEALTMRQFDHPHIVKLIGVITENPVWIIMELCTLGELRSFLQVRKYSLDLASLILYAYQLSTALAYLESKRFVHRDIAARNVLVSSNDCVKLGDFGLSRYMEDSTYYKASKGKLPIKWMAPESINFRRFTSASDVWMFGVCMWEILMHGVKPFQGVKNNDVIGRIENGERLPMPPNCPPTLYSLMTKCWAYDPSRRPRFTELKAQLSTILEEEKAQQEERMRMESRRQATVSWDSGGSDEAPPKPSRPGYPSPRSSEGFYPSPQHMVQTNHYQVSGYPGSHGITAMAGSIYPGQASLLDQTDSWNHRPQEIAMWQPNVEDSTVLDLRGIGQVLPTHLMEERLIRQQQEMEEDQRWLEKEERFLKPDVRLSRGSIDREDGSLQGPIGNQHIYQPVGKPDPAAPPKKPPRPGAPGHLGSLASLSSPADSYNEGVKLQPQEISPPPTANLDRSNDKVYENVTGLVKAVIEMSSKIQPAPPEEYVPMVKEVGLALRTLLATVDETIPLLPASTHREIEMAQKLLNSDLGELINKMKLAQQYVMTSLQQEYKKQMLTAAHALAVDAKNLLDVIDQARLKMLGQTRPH
For test [4], the system named is Fibrinogen (Alexa647-labelled). Briefly: fibrinogen binders on compound microarrays, profiling panel, artefact control for SMM control-protein annotation, biochemical, small-molecule microarray, 635/667 nm fluorescence (AID 1131).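 Further: z-score merges 667 nm fluorescence with per-spot signal-to-noise over triplicate slides.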 To be noted: fibrinogen-A647 binding fluorescence, higher = more signal.
Test [5] deals with Follistatin (Homo sapiens) (UniProt P19883). Briefly: follistatin binders on small-molecule microarrays, primary screen, biochemical, small-molecule microarray, 635/667 nm fluorescence (AID 1132). To be noted: FST binding, 635 nm fluorescence, higher = more signal.
Chain of Follistatin (Homo sapiens) (P19883 whole entry, looked up): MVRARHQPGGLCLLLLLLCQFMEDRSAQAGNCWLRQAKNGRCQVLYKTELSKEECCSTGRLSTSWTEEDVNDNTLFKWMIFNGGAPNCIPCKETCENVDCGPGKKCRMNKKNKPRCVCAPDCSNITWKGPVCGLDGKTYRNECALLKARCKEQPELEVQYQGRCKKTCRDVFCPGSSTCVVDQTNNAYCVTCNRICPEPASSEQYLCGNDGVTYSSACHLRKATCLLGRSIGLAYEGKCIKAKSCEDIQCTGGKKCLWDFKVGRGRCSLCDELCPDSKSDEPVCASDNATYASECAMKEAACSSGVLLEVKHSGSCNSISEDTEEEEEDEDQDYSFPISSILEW
Test [6] deals with Fibroblast growth factor 2 (Homo sapiens) (UniProt P09038). Description: FGF2 binders on small-molecule microarrays, primary screen, biochemical, small-molecule microarray, 635/667 nm fluorescence (AID 1133). The conditions noted are these: small-molecule microarray binding, FGF2, fluorescence 635/667; higher = more signal.
Chain of Fibroblast growth factor 2 (Homo sapiens) (P09038 whole entry, looked up): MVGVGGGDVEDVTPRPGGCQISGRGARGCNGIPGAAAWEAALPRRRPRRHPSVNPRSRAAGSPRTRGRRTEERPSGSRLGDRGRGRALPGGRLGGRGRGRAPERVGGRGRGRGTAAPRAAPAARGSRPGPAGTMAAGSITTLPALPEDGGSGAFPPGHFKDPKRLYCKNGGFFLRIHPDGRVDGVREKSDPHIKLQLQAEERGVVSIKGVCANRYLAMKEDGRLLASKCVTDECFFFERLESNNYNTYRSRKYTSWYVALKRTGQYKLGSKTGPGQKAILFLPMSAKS
Test [7] can be described thus: mitochondrial membrane potential change in A549 cells, profiling panel, cell-based, JC-1 fluorescence, basal, 24 h, 100 nL (AID 1138).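 Further: A549 lung adenocarcinoma cells under basal conditions with no added stimulus; test concentration not given here.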 To be noted: higher = more signal.
For a further test, the system named is Lefty1. Description: Lefty1 binders on small-molecule microarrays, primary screen, biochemical, small-molecule microarray, 635/667 nm fluorescence (AID 1139). To be noted: small-molecule microarray binding, fluorescence 635/667; higher = more signal.
The subject of test [8] is wheat germ agglutinin (Triticum aestivum), Alexa647-labelled. Briefly: wheat germ agglutinin binders on compound microarrays, profiling panel, artefact control for SMM control-protein annotation, biochemical, small-molecule microarray, 635/667 nm fluorescence (AID 1140).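 Further: score merges 667 nm feature emission with signal to noise over triplicate slides.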 The conditions noted are these: WGA-A647 binding, 635 nm fluorescence, higher = more signal.
Test [9] concerns the target Luciferin 4-monooxygenase (Photinus pyralis) (UniProt P08659). Briefly: firefly luciferase enzyme inhibitors, primary screen, biochemical, luminescence, purified enzyme, 2006 set (AID 1141).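 Further: cell-free assay with purified firefly luciferase at 100 ng per well in PBS; test concentration not given here.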 To be noted: SteadyGlo luminescence, 30 min, higher = more signal, called active from +8 up or from −8 down.

Chain of Luciferin 4-monooxygenase (Photinus pyralis) (P08659 whole entry, looked up): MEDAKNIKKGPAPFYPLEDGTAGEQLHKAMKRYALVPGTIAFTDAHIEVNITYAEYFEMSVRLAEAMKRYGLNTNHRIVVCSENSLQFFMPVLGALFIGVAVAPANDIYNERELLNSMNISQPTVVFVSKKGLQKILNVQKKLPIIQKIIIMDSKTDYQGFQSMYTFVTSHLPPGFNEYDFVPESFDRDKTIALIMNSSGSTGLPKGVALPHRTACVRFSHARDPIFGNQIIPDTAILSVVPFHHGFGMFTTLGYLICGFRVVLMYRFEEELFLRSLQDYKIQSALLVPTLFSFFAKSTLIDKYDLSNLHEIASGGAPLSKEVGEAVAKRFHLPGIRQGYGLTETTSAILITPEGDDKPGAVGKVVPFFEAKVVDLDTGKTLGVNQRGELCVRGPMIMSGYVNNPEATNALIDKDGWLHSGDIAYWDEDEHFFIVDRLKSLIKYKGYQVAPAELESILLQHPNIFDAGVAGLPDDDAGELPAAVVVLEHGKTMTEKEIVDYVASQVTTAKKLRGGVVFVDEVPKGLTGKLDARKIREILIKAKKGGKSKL

As to `CN(C)C(=O)[C@@]1(CCC(=O)OC(C)(C)C)N=C(c2ccc(OCCCO)cc2)O[C@H]1c1ccccc1CN=[N+]=[N-]`, the composite z-score in test [1] came out at 2.38; in test [2] it was 1.17; in test [3] it was 0.821; in [4], 1.01; in test [5] it was 1.29; in [6], 0.512. Further, the composite z-score with Lefty1 is -0.597; in [8], 1.05. Moreover, the values for the z-score in test [7] and in test [9] were 0.123 and -0.659 (inactive), respectively.

Take `COc1ccc(C#Cc2ccc3c(c2)[C@]2(C(=O)N3)[C@H](c3ccc(OCCO)cc3)N3[C@H](c4ccccc4)[C@H](c4ccccc4)OC(=O)[C@H]3[C@@H]2C(=O)N2CCc3cc(OC)c(OC)cc3C2)cc1`: the composite z-score in test [1] turned out to be 0.78; in [2], 1.18; in test [3] it was 0.946; in [4], 0.532; in [5], 1.44; in [6] it was 1.49. Further, the composite z-score turned out to be 1.17 in the test on Lefty1 and 0.863 in test [8]. Further, the z-score is -1.14 in [7] and -0.922 (inactive) in [9].

In the case of `COCC1C2CC[C@H]3C(OCc4ccc(OC)cc4)OC[C@]4(C)[C@H]3C2=C(CN4C(=O)OC(C)(C)C)[C@H](C)C1COC` (stereo not given in full), the composite z-score was determined as 0.565 in test [1]; 1.2 in test [2]; 2.09 in test [3]; 1.02 in test [4]; 0.916 in test [5]; 0.0753 in [6]. The composite z-score came to 0.757 with Lefty1 and 0.819 in test [8]. Moreover, the figures for the z-score in test [7] and in test [9] were 2.48 and -0.503 (inactive), respectively.

With `CC(=O)N1CC(C(O)C2C=CC3C(=O)NC(=O)C3N2Nc2ccc(Cl)cc2Cl)c2ccccc21` (stereo not given), the composite z-score is 0.285 in test [1]; 1.15 in test [2]; -0.416 in [3]; 0.439 in test [4]; 0.772 in test [5]; -0.0113 in test [6]. The results for the composite z-score (in the test on Lefty1; in test [8]) were -0.216 and 1.14, respectively. Also, the figures for the z-score in [7] and in [9] were 0.125 and -1.4 (inactive), respectively.

In the case of `COc1cc(NN2C(C(O)C3CCCCC3)C=CC3C(=O)N(c4ccccc4)C(=O)C32)cc(OC)c1OC` (stereo not given), the composite z-score is 1.96 in test [1]; 1.26 in test [2]; 0.724 in test [3]; 0.964 in test [4]; 0.459 in test [5]; -0.776 in test [6]. The figures for the composite z-score (in the test with Lefty1; in [8]) were -0.175 and 1.23, respectively. The z-score is -0.0727 in test [7] and -0.45 (inactive) in [9].

For `CCOC(=O)C[C@H]1[C@H](OC(=O)c2ccc(-c3ccccc3)cc2)[C@@H](NC(=O)Cc2ccc(OC)cc2)c2cc(OCCCO)ccc2N1C(=O)Cc1ccc(OC)cc1`, the composite z-score is -0.871 in [1]; -0.0151 in test [2]; 0.0348 in test [3]; 0.15 in test [4]; 0.0322 in [5]; -0.0269 in [6]. Further, the composite z-score in the test on Lefty1 was -0.289; in [8], 0.175. Also, the values for the z-score in [7] and in [9] were 1.94 and -0.754 (inactive), respectively.

On to `[N-]=[N+]=Nc1ccccc1C[C@]1(C(=O)NCc2ccccc2)COC(c2ccc(OCCCO)cc2)=N1`, for which the composite z-score was determined as 1.39 in test [1]; 1.2 in [2]; 0.467 in test [3]; 0.963 in test [4]; 1.16 in [5]; 0.17 in test [6]. The composite z-score turned out to be 0.556 in the test with Lefty1 and 1.14 in test [8]. Moreover, the figures for the z-score in test [7] and in test [9] were 1.85 and -5.16 (inactive), respectively.

For the molecule `C[C@@H]1ON(c2ccc(I)cc2)[C@H](c2ccc(OC(=O)OC(C)(C)C)cc2)[C@H]1C(=O)N1C(=O)OC[C@H]1Cc1ccccc1`, the composite z-score is 0.955 in [1]; 1.13 in [2]; -0.0457 in [3]; 0.966 in test [4]; 0.61 in test [5]; 0.255 in test [6]. Moreover, the composite z-score was 0.445 with Lefty1 and 0.348 in test [8]. Also, the z-score in test [7] is 0.386; in [9], -0.695 (inactive).

For the molecule `O=C1[C@@H]2[C@@H](CC(COc3ccccc3)=C3[C@@H](CCc4ccccc4)OB(O)C[C@@H]32)C(=O)N1Cc1ccccc1`, the composite z-score was -0.147 in test [1]; 0.871 in test [2]; 0.034 in test [3]; 0.0907 in test [4]; 0.445 in test [5]; 0.161 in [6]. The composite z-score was found to be 0.212 with Lefty1 and 0.344 in [8]. For the same molecule, the z-score is 1.83 in test [7] and -1.06 (inactive) in test [9].

As to `C=CCC(OC(C)=O)[C@@H]1[C@@H](N(Cc2cc3ccccc3o2)C(=O)c2ccc(-c3ccccc3)cc2)c2cc(OCCCO)ccc2N1C(=O)Cc1ccc(OC)cc1` (stereo not given in full), the composite z-score in [1] is -0.289; in test [2] it was -0.27; in test [3] it was -0.19; in test [4] it was 0.457; in test [5], 0.453; in test [6], 0.245. The composite z-score in the test on Lefty1 came to 0.16; in [8], 0.307. Also, the figures for the z-score in test [7] and in test [9] were 0.64 and -0.189 (inactive), respectively.

`O=C1C[C@@](C(=O)NCC(F)(F)F)(c2ccc([N+](=O)[O-])cc2)[C@@H](c2ccc(CO)cc2)N1CC12CC3CC(CC(C3)C1)C2`: the composite z-score in test [1] amounted to 0.544; in test [2] it was 1.2; in test [3] it was 0.0423; in test [4], 0.348; in [5] it was 1.5; in test [6], 1.78. The composite z-score came out at 0.634 in the test on Lefty1 and 0.732 in test [8]. Besides, the z-score is -0.598 in test [7] and 0.28 (inactive) in [9].

In the case of `COCCOC(=O)N1C(=O)[C@@]2(c3cc(C#Cc4ccc(OC)cc4)ccc31)[C@H](c1ccc(OCCO)cc1)N1[C@H](c3ccccc3)[C@H](c3ccccc3)OC(=O)[C@H]1[C@@H]2C(=O)Nc1nc2ccccc2s1`, the composite z-score in test [1] worked out at 0.52; in test [2] it was 1.16; in test [3] it was 0.415; in test [4] it was 0.707; in test [5], 1.05; in [6], 0.464. Besides, the composite z-score in the test with Lefty1 was 0.676; in test [8], 0.609. Also, the z-score in [7] is -2.05; in test [9] it was -1.27 (inactive).

Regarding `NC(=O)[C@H]1[C@@H]2C(=O)O[C@@H](c3ccccc3)[C@@H](c3ccccc3)N2[C@@H](c2ccc(O)cc2)[C@]12C(=O)Nc1ccccc12`, the composite z-score in [1] was 0.53; in test [2], -0.189; in [3], -0.91; in test [4], -1.61; in [5], -0.441; in test [6] it was -0.943. Also, the composite z-score is -0.502 in the test with Lefty1 and -1.03 in test [8]. Besides, the z-score in test [7] was -0.186; in [9], -0.794 (inactive).

For the molecule `CC(C)CNC(=O)[C@@]1(C)c2ccccc2C(=O)N(Cc2cc(C(F)(F)F)cc(C(F)(F)F)c2)[C@H]1c1ccc(CO)cc1`, the composite z-score in test [1] was -0.738; in test [2], -0.391; in [3], -0.342; in [4] it was -1.03; in test [5], -0.117; in test [6] it was 0.0193. Moreover, the values for the composite z-score (in the test on Lefty1; in [8]) were 0.0325 and -0.356, respectively. In addition, the z-score was 0.843 in test [7] and -0.0582 (inactive) in test [9].
